{"source": "PubChem BioAssay (EPA / NIEHS)", "note": "Records with an inconclusive call do not appear. Active and inactive are the calls of the source. Rule for the calls: active = hit-call score of the fitted dose curve at least 0.9, where 1 is the maximum; inconclusive = response in the unintended direction; inactive = score below 0.9."}
{"target": "human Peroxisome Proliferator-activated Receptor delta (PPARd), PPARD (gene 5467) (UniProt Q03181)", "sequence (Q03181 whole entry, looked up)": "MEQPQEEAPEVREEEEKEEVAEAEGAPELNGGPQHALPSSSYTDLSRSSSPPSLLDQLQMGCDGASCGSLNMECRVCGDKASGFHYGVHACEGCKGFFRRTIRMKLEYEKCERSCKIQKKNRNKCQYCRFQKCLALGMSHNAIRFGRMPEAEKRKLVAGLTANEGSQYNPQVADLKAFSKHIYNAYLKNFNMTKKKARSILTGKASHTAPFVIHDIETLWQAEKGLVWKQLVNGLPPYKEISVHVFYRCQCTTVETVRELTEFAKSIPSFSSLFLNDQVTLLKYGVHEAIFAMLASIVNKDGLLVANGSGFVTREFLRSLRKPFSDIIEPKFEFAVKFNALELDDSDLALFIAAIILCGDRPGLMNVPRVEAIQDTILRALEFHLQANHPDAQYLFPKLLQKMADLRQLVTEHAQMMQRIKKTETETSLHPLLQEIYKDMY", "test": "ATG_PPARd_TRANS: Attagene TRANS-FACTORIAL HepG2 Assay for human Peroxisome Proliferator-activated Receptor delta (PPARd) (AID 2283002)", "description": "ATG_TRANS is a cell-based, multiplexed-readout assay that uses HepG2, a human liver cell line, with measurements taken at 24 hours after chemical dosing in a 24-well plate.ATG_PPARd_TRANS is one of 30 assay component(s) measured or calculated from the ATG_TRANS assay. It is designed to make measurements of mRNA induction, a form of inducible reporter, as detected with fluorescence intensity signals by Reverse transcription polymerase chain reaction (RT-PCR) and Capillary electrophoresis technology.Data from the assay component ATG_PPARd_TRANS was analyzed into 1 assay endpoint. This assay endpoint, ATG_PPARd_TRANS, was analyzed in the positive analysis fitting direction relative to DMSO as the negative control and baseline of activity. Using a type of inducible reporter, measures of mRNA for gain-of-signal activity can be used to understand the reporter gene at the transcription factor-level as they relate to the gene PPARD. Furthermore, this assay endpoint can be referred to as a primary readout, because this assay has produced multiple assay endpoints where this one serves a reporter gene function. To generalize the intended target to other relatable targets, this assay endpoint is annotated to the nuclear receptor intended target family, where the subfamily is non-steroidal.\nHuman liver HepG2 cells are transiently transfected with multiple reporter transcription units (MRTUs) in 6-well plates using FuGene 6 reagent (Roche; 3 ml FuGene/1 mg DNA). The MRTU constructs are regulated by a cis-regulating element (promoter). […] A major difference between the CIS and TRANS system is that in CIS activities of endogenous TFs are measured, whereas the TRANS assay evaluates changes in activities of exogenous, chimeric NR-Gal4 proteins. […] At the end of 24 hour incubation, total RNA was isolated using TriZol reagent (Invitrogen). The isolated RNA is then reverse-transcribed using oligo(dT) primer and Mo-MLV reverse transcriptase (Invitrogen) with DNAse I (Ambion) treatment for 30 min. The one-tenth of the produced cDNA was amplified by PCR using Taq DNA polymerase (Invitrogen) and two reporter sequence-specific primers. The PCR products were fluorescently labeled by primer extension with 6-arboxyfluorescein (6-FAM) 5'-labeled reporter sequence-specific primer (2 min at 95 C, 20 s at 68 C and 10 min at 72 C) and these products were digested with 5U of HpaI (New England Biolabs) for 2h at 37 C. The fragments were purified using Qiaquick PCR columns (Qiagen), analyzed on an ABI 3130xL genetic analyzer (Applied Biosystems) with peak positions identified by using a set of X-rhodamine (ROX)-labeled MapMarker1000 molecular weight standards (BioVentures). The raw capillary electrophoresis data was processed using Attagraph software (Attagene)."}
{"compound": "O=C=NC1CCC(CC2CCC(N=C=O)CC2)CC1", "note": "(stereo not given)", "outcome": "inactive"}
{"compound": "CN(C)CCOCCN(C)C", "outcome": "inactive"}
{"compound": "CCC(=O)/C=C/C1C(C)=CCCC1(C)C", "note": "(stereo not given)", "outcome": "inactive"}
{"compound": "C=COCCOCCOCCOC=C", "outcome": "inactive"}
{"compound": "COCCOCCOCCOCCOCCO", "outcome": "inactive"}
{"compound": "C[C@H]1C[C@@H]2[C@H]([C@@H](O)C[C@@]3(C)[C@H]2CC[C@]3(O)C(=O)CO)[C@@]2(C)C=CC(=O)C=C12", "outcome": "inactive"}
{"compound": "CC(C)c1cccc(O)c1", "outcome": "inactive"}
{"compound": "Cc1ccc2sc3cccc(C)c3c2c1", "outcome": "inactive"}
{"compound": "CC(C)=CCO", "outcome": "inactive"}
{"compound": "O=C1CCCCCCCCCCCCCCO1", "AC50": "179 µM (active)"}
{"compound": "CCCCCCCCCCCCSC", "outcome": "inactive"}
{"compound": "C=C(C)C(=O)OCc1ccccc1", "outcome": "inactive"}
{"compound": "CC1CC(OC(=O)c2ccccc2O)CC(C)(C)C1", "note": "(stereo not given)", "outcome": "inactive"}
{"compound": "CC1(C)[C@H]2CC[C@]1(C)[C@H](O)C2", "outcome": "inactive"}
{"compound": "CC1(C)C(=O)N(Br)C(=O)N1Cl", "outcome": "inactive"}
{"compound": "CC(=O)O[C@H](CC(=O)[O-])C[N+](C)(C)C", "outcome": "inactive"}
{"compound": "Cc1ccccc1C=O", "outcome": "inactive"}
{"compound": "CCC(C(=O)NC(N)=O)c1ccccc1", "note": "(stereo not given)", "outcome": "inactive"}
{"compound": "N#Cc1ccccc1", "outcome": "inactive"}
{"compound": "CC(C)(Oc1ccc(CCNC(=O)c2ccc(Cl)cc2)cc1)C(=O)O", "AC50": "79.4 µM (active)"}
{"compound": "Fc1c(F)c(F)c(Br)c(F)c1F", "outcome": "inactive"}
{"compound": "Cc1c(Cl)c(=O)oc2cc(O)ccc12", "outcome": "inactive"}
{"compound": "COc1cc(C(C)(C)C)c(O)c(C(C)(C)C)c1", "outcome": "inactive"}
{"compound": "Sc1nc(S)nc(S)n1", "outcome": "inactive"}
{"compound": "OCCCCCO", "outcome": "inactive"}
{"compound": "Nc1ccc(F)c([N+](=O)[O-])c1", "outcome": "inactive"}
{"compound": "C=CCOc1nc(OCC=C)nc(OCC=C)n1", "outcome": "inactive"}
{"compound": "CN(C)c1ccc(O)c2c1C[C@H]1C[C@H]3[C@H](N(C)C)C(=O)C(C(N)=O)=C(O)[C@@]3(O)C(=O)C1=C2O", "outcome": "inactive"}
{"compound": "C=CC[N+](C)(C)CC=C", "outcome": "inactive"}
{"compound": "O=c1[nH]nnc2ccccc12", "outcome": "inactive"}
{"compound": "CCC/C=C/C=O", "outcome": "inactive"}
{"compound": "O=C[C@H](O)[C@H](O)[C@H](O)CO", "outcome": "inactive"}
{"compound": "NNc1nc(-c2ccc(N)cc2)cs1", "outcome": "inactive"}
{"compound": "CCCCC(CC)COC(=O)/C=C\\C(=O)OCC(CC)CCCC", "note": "(stereo not given)", "outcome": "inactive"}
{"compound": "COC(C(=O)O)c1ccccc1", "note": "(stereo not given)", "outcome": "inactive"}
{"compound": "CC1(C)[C@H](C(=O)OCc2cccc(Oc3ccccc3)c2)[C@@H]1C=C(Cl)Cl", "outcome": "inactive"}
{"compound": "CCC(C)(O)CCC=C(C)C", "note": "(stereo not given)", "outcome": "inactive"}
{"compound": "COc1cc2ncnc(Nc3cccc(Cl)c3)c2cc1OC", "outcome": "inactive"}
{"compound": "COC(=O)Cc1cccc2ccccc12", "outcome": "inactive"}
{"compound": "CCCCNC(=O)NS(=O)(=O)c1ccc(C)cc1", "outcome": "inactive"}
